How the values were obtained:
Test in all cases: DAPPL (digital affinity profiling via proximity ligation, sequencing); 10 mM Tris-HCl pH 7.5, 50 mM NaCl, 1 mM DTT, 4% glycerol, room temperature, 30 min; GST-TFs on glutathione beads, 16-mer random dsDNA library, 0.1% formaldehyde crosslink after washing; high values mean tight binding
Settings in all cases: protein: recombinant; tags: N-terminal GST; dsDNA, one strand shown
ELF4 = ELF4 (Homo sapiens, UniProt Q99607 1-663)
Procedure, shortened: (§1)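 Binding signal is defined as a hexamer's read frequency for one factor over its frequency for the tag-only sample. To obtain reads, GST-fused human transcription factors were expressed in yeast, captured on glutathione beads, barcoded with DNA and pooled with that sample. Pools met 200 nmole of a 16-mer random double-stranded DNA library in Tris/NaCl/DTT/glycerol buffer for 30 min at room temperature before washing, 0.1% formaldehyde crosslinking, proximity ligation (BsaI/T4 ligase, 1 h, 37 °C), PCR and Illumina NextSeq500 sequencing.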

ETV2 = target: T1, ETV2 (Homo sapiens, UniProt O00321 1-342)
T1 sequence: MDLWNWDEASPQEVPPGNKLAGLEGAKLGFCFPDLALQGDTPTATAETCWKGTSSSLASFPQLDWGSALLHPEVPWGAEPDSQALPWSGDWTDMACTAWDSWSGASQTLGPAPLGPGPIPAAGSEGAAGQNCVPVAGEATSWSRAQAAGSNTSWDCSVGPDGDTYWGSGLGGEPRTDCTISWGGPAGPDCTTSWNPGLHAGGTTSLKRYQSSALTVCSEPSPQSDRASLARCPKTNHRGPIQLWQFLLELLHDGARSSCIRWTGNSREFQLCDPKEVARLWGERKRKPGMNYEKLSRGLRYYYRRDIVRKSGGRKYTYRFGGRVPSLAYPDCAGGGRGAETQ
Procedure, shortened: as §1

ELF3 = target: T2, ELF3 (Homo sapiens, UniProt P78545 1-371)
T2 sequence: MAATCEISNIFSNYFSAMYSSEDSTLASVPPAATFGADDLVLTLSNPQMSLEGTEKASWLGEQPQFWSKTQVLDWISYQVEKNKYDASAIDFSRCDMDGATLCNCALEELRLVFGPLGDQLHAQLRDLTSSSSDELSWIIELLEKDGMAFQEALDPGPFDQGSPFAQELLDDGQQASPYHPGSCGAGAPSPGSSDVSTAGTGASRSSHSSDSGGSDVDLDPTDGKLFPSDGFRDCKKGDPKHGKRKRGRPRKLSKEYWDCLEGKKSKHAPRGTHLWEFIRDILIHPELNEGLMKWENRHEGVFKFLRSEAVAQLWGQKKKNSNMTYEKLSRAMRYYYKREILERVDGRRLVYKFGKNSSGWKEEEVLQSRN
Procedure, shortened: as §1

ETV1 = ETV1 (Homo sapiens, UniProt P50549 1-477)
Chain of ETV1 (P50549 whole entry): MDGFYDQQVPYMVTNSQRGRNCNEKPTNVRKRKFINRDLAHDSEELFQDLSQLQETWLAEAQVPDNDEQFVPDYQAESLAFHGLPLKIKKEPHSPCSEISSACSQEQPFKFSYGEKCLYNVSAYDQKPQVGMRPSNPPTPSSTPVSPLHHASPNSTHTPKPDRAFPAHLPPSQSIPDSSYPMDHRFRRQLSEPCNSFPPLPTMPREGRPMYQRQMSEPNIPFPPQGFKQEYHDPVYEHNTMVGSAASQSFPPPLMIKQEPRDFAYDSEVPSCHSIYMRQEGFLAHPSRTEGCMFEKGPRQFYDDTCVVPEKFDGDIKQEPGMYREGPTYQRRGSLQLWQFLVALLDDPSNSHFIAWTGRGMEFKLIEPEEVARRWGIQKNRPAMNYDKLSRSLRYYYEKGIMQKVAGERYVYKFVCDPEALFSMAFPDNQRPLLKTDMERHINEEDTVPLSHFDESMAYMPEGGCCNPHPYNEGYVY
Procedure, shortened: as §1

ERF = target: T3, ERF (Homo sapiens, UniProt P50548 1-548)
T3 sequence: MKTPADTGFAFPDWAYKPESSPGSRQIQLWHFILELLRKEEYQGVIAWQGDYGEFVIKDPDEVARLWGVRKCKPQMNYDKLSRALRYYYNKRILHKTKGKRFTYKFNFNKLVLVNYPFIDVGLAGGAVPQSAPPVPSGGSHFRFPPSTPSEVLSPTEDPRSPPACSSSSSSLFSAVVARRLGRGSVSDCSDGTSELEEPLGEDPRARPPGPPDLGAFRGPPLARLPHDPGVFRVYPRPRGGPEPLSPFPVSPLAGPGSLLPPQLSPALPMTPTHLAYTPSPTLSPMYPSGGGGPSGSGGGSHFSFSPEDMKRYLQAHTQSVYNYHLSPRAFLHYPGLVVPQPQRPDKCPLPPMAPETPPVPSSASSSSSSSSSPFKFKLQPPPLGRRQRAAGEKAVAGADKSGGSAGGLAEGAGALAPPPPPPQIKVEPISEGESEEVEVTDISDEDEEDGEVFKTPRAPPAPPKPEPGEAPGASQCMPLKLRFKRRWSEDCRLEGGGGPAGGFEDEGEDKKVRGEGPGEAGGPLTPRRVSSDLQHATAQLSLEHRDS
Procedure, shortened: as §1

ETV3L = target: T4, ETV3L (Homo sapiens, UniProt Q6ZN32 1-361)
T4 sequence: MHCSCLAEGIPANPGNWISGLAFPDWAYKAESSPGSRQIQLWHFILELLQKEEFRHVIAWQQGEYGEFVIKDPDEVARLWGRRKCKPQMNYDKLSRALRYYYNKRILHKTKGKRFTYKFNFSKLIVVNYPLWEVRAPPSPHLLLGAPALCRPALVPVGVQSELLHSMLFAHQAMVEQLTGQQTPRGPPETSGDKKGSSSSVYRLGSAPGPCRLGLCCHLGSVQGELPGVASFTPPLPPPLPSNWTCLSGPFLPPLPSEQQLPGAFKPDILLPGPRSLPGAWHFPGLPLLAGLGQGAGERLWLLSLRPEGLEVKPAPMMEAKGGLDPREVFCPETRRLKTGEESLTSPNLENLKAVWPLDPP
Procedure, shortened: as §1

ETS2 = target: T5, ETS2 (Homo sapiens, UniProt P15036 1-469)
T5 sequence: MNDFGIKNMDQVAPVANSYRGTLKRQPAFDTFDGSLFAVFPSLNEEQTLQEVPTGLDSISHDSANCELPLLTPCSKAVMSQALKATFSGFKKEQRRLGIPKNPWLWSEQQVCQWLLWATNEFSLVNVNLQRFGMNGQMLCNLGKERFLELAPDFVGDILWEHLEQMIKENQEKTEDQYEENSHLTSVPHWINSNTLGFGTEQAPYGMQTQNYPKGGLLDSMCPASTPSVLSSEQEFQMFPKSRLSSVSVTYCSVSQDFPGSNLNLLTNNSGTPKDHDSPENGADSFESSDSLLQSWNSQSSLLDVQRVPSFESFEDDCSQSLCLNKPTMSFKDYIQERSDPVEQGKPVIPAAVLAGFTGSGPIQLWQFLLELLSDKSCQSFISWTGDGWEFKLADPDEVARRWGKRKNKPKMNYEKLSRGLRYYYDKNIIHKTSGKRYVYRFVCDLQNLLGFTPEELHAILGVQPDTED
Procedure, shortened: as §1

ETV7 = target: T6, ETV7 (Homo sapiens, UniProt Q9Y603 1-341)
T6 sequence: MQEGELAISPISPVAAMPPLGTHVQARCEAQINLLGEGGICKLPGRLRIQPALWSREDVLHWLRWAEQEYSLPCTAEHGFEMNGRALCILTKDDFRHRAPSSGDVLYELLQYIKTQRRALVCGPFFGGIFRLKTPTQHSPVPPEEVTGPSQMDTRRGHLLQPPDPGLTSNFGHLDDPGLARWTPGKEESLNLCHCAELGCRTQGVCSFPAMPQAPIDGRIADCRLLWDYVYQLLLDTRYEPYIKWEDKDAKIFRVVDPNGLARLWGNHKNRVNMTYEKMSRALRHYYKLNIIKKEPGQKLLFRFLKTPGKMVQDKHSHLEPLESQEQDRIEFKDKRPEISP
Procedure, shortened: as §1

ETV3 = target: T7, ETV3 (Homo sapiens, UniProt P41162-2 1-143)
T7 sequence: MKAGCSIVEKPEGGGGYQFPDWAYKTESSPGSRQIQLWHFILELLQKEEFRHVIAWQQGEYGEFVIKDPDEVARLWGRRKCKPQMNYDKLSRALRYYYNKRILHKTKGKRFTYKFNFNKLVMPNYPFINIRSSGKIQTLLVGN
Procedure, shortened: as §1

ETV6 = ETV6 (Homo sapiens, UniProt P41212 1-452)
Chain of ETV6 (P41212 whole entry): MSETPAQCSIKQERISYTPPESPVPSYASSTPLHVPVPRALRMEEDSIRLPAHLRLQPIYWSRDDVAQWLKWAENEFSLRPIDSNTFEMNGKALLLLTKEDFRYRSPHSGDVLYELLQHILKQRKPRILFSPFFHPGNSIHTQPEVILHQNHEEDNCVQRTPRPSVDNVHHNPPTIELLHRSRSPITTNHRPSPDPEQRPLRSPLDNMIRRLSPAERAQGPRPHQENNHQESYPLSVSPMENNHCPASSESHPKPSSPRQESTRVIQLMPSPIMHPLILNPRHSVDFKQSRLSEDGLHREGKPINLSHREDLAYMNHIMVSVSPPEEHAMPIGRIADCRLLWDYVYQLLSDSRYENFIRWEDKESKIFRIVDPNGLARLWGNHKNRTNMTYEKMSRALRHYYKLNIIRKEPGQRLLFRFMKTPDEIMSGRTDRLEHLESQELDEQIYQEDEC
Procedure, shortened: as §1

Chain of ELF4 (Q99607 whole entry, the tested form may be a part): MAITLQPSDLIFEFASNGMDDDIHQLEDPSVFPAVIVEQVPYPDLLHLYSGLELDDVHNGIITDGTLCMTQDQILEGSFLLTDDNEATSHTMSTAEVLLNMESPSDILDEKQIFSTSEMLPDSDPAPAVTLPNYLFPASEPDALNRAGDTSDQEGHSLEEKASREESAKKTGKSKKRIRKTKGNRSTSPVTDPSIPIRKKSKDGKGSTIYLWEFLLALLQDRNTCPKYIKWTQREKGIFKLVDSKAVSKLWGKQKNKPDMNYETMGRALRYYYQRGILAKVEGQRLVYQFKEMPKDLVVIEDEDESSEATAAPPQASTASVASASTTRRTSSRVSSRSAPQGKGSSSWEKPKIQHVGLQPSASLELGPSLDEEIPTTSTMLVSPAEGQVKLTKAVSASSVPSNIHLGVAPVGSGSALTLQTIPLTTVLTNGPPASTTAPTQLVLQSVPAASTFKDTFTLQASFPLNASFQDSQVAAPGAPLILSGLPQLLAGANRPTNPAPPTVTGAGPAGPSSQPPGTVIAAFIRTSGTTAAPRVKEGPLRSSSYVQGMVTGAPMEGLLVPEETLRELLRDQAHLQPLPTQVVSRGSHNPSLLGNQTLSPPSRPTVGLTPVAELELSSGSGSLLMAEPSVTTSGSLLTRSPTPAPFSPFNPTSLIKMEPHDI

**Q.** What does the source list for GTACCC?
**A.** binding signal (ELF4): 1.06 fold enrichment (6-mer frequency, TF over GST control); binding signal (ETV2): 1.11 fold enrichment (6-mer frequency, TF over GST control); binding signal (ELF3): 1.17 fold enrichment (6-mer frequency, TF over GST control); binding signal (ETV1): 1.11 fold enrichment (6-mer frequency, TF over GST control); binding signal (ERF): 1.13 fold enrichment (6-mer frequency, TF over GST control); binding signal (ETV3L): 1.16 fold enrichment (6-mer frequency, TF over GST control); binding signal (ETS2): 1.12 fold enrichment (6-mer frequency, TF over GST control); binding signal (ETV7): 1.06 fold enrichment (6-mer frequency, TF over GST control); binding signal (ETV3): 1.06 fold enrichment (6-mer frequency, TF over GST control); binding signal (ETV6): 1.13 fold enrichment (6-mer frequency, TF over GST control)
